# Reference: the supplement of paper PMC8728848
# This is one part of a sample in which the strongest signals are shown more often than they occur.
# B1: GS13686A-pdi-553-26-553 (Parabacteroides distasonis) (protein)
# chain: NENPDKPTDDVNYNMNEPRLASTLRGGLIIEGNVEQRLKPLQIDFYSQMTVDGGGWGTKNYIQDDEWNNLVWEEYLKQIASINIVIRSLTEKDKDAYANTIAFARIWRVYVHTLAADKFGPMPFPAYEIVEANPPYKSLKDIYDEYFRELDAAINGFNDSAQPIFSDAGIDLIYKNDVSKWKRFANSLRLRLAVRLTEVDQEKCIAEANAAISSPAGLISDKADNAYMPPKADGSWGQDYNYTMFQITWSGPICMSKSVEKLVTNIGGVAWPQGVVNQTSGVAVSSVHPEKVDPRAPKIFQPGIENGDWKGLVYGPKAEEANTGIYQSKQCAELGFIIKDGYPYKSRPYDLFLSEEVHFLKAELYARGFIAGDAKSEYEAGVRASFATWGVTSEVDDYLTSTEKNEAGTSARYDDQQGAGNTALEKIITQKYIAGIPDLAQEGWNDKRRLNLPRLDVAVYRDQAVYNNNDKDILKSANFIKRMRYPTKESLINATEYEKGKSMLGGKGDIVSTPLWWDKNSNYCTSSK
# Experiments:
# Assay in all cases: glycan array binding signal (z-score within array); higher = stronger binding
# Conditions in all cases: glycan notation: IUPAC condensed, linker removed
# [1] = target: Gal(b1-4)GlcNAc(b1-6)[Gal(b1-4)GlcNAc(b1-3)]GalNAc
# Method in brief: (§1)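 Negative Z-scores can be read as non-binding. The Z-score is calculated within each array and then averaged across arrays of one protein sequence at different concentrations or buffers and across linkers. Arrays, 3228 in all, were curated from the Consortium for Functional Glycomics database and kept only where the protein sequence was available.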
# [2] = target: Gal3S(b1-4)[Fuc(a1-3)]Glc6S
# Method in brief: as §1
# Gal6S(b1-3)GlcNAc = target: Gal6S(b1-3)GlcNAc
# Method in brief: as §1
# Gal6S(b1-4)GlcNAc6S = target: Gal6S(b1-4)GlcNAc6S
# Method in brief: as §1
# GalNAc(b1-4)Gal(b1-4)Glc = target: GalNAc(b1-4)Gal(b1-4)Glc
# Method in brief: as §1
# [3] = target: GalNAc(b1-4)GlcNAc(b1-3)GalNAc(b1-4)GlcNAc
# Method in brief: as §1
# [4] = target: GlcNAc(b1-2)[GlcNAc(b1-4)]Man(a1-3)[GlcNAc(b1-4)][GlcNAc(b1-2)[GlcNAc(b1-6)]Man(a1-6)]Man(b1-4)GlcNAc(b1-4)GlcNAc
# Method in brief: as §1
# GlcNAc(b1-4)GlcNAc = target: GlcNAc(b1-4)GlcNAc
# Method in brief: as §1
# [5] = target: GlcNAc(b1-6)Gal(b1-4)GlcNAc
# Method in brief: as §1
# [6] = target: Man(a1-2)Man(a1-2)Man(a1-6)[Man(a1-3)]Man
# Method in brief: as §1
# Man(a1-2)Man(a1-3)Man = target: Man(a1-2)Man(a1-3)Man
# Method in brief: as §1
# Man(a1-6)Man = target: Man(a1-6)Man
# Method in brief: as §1
# MurNAc(b1-4)GlcNAc = target: MurNAc(b1-4)GlcNAc
# Method in brief: as §1
# [7] = target: Neu5Ac(a2-3)Gal(b1-3)GalNAc(b1-4)[Neu5Ac(a2-3)]Gal(b1-4)Glc
# Method in brief: as §1
# [8] = target: Neu5Ac(a2-3)Gal(b1-3)GlcNAc(b1-2)Man(a1-3)[Neu5Ac(a2-3)Gal(b1-3)GlcNAc(b1-2)Man(a1-6)]Man(b1-4)GlcNAc(b1-4)GlcNAc
# Method in brief: as §1
# [9] = target: Neu5Ac(a2-3)Gal(b1-3)GlcNAc(b1-3)Gal(b1-4)GlcNAc
# Method in brief: as §1
# [10] = target: Neu5Ac(a2-3)Gal(b1-3)GlcNAc(b1-6)GalNAc
# Method in brief: as §1
# [11] = target: Neu5Ac(a2-3)Gal(b1-3)[Fuc(a1-4)]GlcNAc(b1-3)Gal(b1-3)[Fuc(a1-4)]GlcNAc
# Method in brief: as §1
# [12] = target: Neu5Ac(a2-3)Gal(b1-3)[Neu5Ac(a2-6)]GlcNAc(b1-3)[Fuc(a1-3)[Gal(b1-4)]GlcNAc(b1-6)]Gal(b1-4)Glc
# Method in brief: as §1
# [13] = target: Neu5Ac(a2-3)Gal(b1-4)GlcNAc(b1-2)Man(a1-3)[Neu5Ac(a2-6)Gal(b1-4)GlcNAc(b1-2)Man(a1-6)]Man(b1-4)GlcNAc(b1-4)GlcNAc
# Method in brief: as §1
# [14] = target: Neu5Ac(a2-3)Gal(b1-4)GlcNAc(b1-2)[Neu5Ac(a2-3)Gal(b1-4)GlcNAc(b1-4)]Man(a1-3)[GlcNAc(b1-4)][Neu5Ac(a2-3)Gal(b1-4)GlcNAc(b1-2)[Neu5Ac(a2-3)Gal(b1-4)GlcNAc(b1-6)]Man(a1-6)]Man(b1-4)GlcNAc(b1-4)GlcNAc
# Method in brief: as §1
# [15] = target: Neu5Ac(a2-3)Gal(b1-4)GlcNAc(b1-3)Gal(b1-3)GlcNAc
# Method in brief: as §1
# Neu5Ac(a2-6)Gal = target: Neu5Ac(a2-6)Gal
# Method in brief: as §1
# [16] = target: Neu5Ac(a2-6)Gal(b1-3)GlcNAc(b1-3)[Gal(b1-4)GlcNAc(b1-6)]Gal(b1-4)Glc
# Method in brief: as §1
# [17] = target: Neu5Ac(a2-6)Gal(b1-4)GlcNAc(b1-2)Man(a1-3)[Man(a1-6)]Man(b1-4)GlcNAc(b1-4)GlcNAc
# Method in brief: as §1
# [18] = target: Neu5Ac(a2-6)Gal(b1-4)GlcNAc(b1-2)Man(a1-3)[Neu5Ac(a2-6)Gal(b1-4)GlcNAc(b1-2)Man(a1-6)]Man(b1-4)GlcNAc(b1-4)[Fuc(a1-6)]GlcNAc
# Method in brief: as §1
# [19] = target: Neu5Ac(a2-6)Gal(b1-4)GlcNAc(b1-2)Man(a1-6)[Gal(b1-4)GlcNAc(b1-2)Man(a1-3)]Man(b1-4)GlcNAc(b1-4)GlcNAc
# Method in brief: as §1
# [20] = target: Neu5Gc(a2-3)Gal(b1-4)[Fuc(a1-3)]GlcNAc
# Method in brief: as §1
# [21] = target: Neu5Gc(a2-8)Neu5Gc(a2-3)Gal(b1-4)GlcNAc(b1-3)Gal(b1-4)GlcNAc
# Method in brief: as §1
binder,measurement,setting,value
B1,glycan array binding signal (z-score),[1],-0.002
same,glycan array binding signal (z-score),[2],0.425
same,glycan array binding signal (z-score),Gal6S(b1-3)GlcNAc,22.6
same,glycan array binding signal (z-score),Gal6S(b1-4)GlcNAc6S,-0.176
same,glycan array binding signal (z-score),GalNAc(b1-4)Gal(b1-4)Glc,0.208
same,glycan array binding signal (z-score),[3],0.492
same,glycan array binding signal (z-score),[4],-0.24
same,glycan array binding signal (z-score),GlcNAc(b1-4)GlcNAc,-0.294
same,glycan array binding signal (z-score),[5],-0.023
same,glycan array binding signal (z-score),[6],-0.073
same,glycan array binding signal (z-score),Man(a1-2)Man(a1-3)Man,-0.226
same,glycan array binding signal (z-score),Man(a1-6)Man,0.458
same,glycan array binding signal (z-score),MurNAc(b1-4)GlcNAc,-0.226
same,glycan array binding signal (z-score),[7],-0.071
same,glycan array binding signal (z-score),[8],-0.099
same,glycan array binding signal (z-score),[9],-0.307
same,glycan array binding signal (z-score),[10],3.88
same,glycan array binding signal (z-score),[11],-0.153
same,glycan array binding signal (z-score),[12],-0.086
same,glycan array binding signal (z-score),[13],1.01
same,glycan array binding signal (z-score),[14],0.051
same,glycan array binding signal (z-score),[15],-0.389
same,glycan array binding signal (z-score),Neu5Ac(a2-6)Gal,-0.025
same,glycan array binding signal (z-score),[16],2
same,glycan array binding signal (z-score),[17],0.341
same,glycan array binding signal (z-score),[18],0.391
same,glycan array binding signal (z-score),[19],0.126
same,glycan array binding signal (z-score),[20],0.009
same,glycan array binding signal (z-score),[21],-0.323
